# Potency and affinity values are given separately. Activity calls are given as the source filed them.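 Rule for the calls: active = in all runs, an absorbance decrease of 25% or more of the average positive control decrease; inconclusive = runs conflict, with both active and inactive results; inactive = all runs inactive, opposite-direction effects included.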
# Target: Protein disulfide-isomerase A6 (Homo sapiens) (UniProt Q15084)
# Assay: reduced insulin turbidity driven by ERp5 (PDIA6) – biochemical, absorbance 650 nm, cherry-picked samples, dose response (AID 720566);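 note: negative values mean less insulin aggregation so ERp5 inhibition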
# Details: Recombinant ERp5 insulin aggregation; series mostly up to 35 µM
# Sequence of Protein disulfide-isomerase A6 (Homo sapiens) (Q15084 whole entry, looked up): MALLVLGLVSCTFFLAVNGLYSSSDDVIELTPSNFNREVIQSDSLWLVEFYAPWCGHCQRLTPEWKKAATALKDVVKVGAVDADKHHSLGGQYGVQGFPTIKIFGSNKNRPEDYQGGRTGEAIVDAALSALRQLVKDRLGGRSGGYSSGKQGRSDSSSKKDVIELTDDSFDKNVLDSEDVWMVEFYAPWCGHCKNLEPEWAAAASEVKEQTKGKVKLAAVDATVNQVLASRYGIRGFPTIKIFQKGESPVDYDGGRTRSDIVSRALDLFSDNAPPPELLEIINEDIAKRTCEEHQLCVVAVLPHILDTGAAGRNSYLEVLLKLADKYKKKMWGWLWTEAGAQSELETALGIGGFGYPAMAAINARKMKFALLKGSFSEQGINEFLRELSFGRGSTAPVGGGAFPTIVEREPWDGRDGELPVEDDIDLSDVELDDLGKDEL
row,Structure (SMILES),outcome
1,O=C(C[C@@H]1CC[C@@H]2[C@H](COC[C@@H](O)CN2S(=O)(=O)c2ccccc2)O1)NCCN1CCCC1,inactive
2,COc1ccc(-c2csc(NC(=O)C3CCN(C(=O)c4ccc(F)cc4)CC3)n2)cc1OC,inactive
3,COCCNC(=O)C[C@@H]1C[C@H]2c3cc(NC(=O)NC4CCCC4)ccc3O[C@H]2[C@@H](CO)O1,inactive
4,COCC(=O)N(C)C[C@@H]1Oc2cc(C#CC(C)(C)O)ccc2S(=O)(=O)N([C@H](C)CO)C[C@@H]1C,inactive
5,CO[C@H]1CN(C)C(=O)c2cc(NC(=O)CC(F)(F)F)ccc2OC[C@H](C)N(C(=O)C2CC2)C[C@@H]1C,inactive
6,O=C(NC1CCCC1)[C@@H]1[C@@H](CO)[C@@H]2Cn3c(ccc(-c4cccnc4)c3=O)[C@H]1N2CC1CC1,inactive
7,COCC(=O)N(C)C[C@H]1Oc2cc(C#CC(C)(C)O)ccc2S(=O)(=O)N([C@@H](C)CO)C[C@@H]1C,inactive
8,Cc1ccc(S(=O)(=O)N(C)C)cc1NC(=O)COC(=O)C1(c2ccccc2)CC1,inactive
9,C[C@@H]1CN([C@@H](C)CO)C(=O)c2cc(C#CC3(O)CCCC3)cnc2O[C@H]1CN(C)C(=O)Cc1cccnc1,inactive
10,O=C1[C@@H](c2ccccc2)CC[C@@H]2C=CC[C@H]3CCN1[C@@H]32,inactive
11,COc1cccc(S(=O)(=O)N2CC3(CN(C(=O)Nc4cccc(F)c4)[C@H](CO)c4[nH]c5cc(OC)ccc5c43)C2)c1,inactive
12,CCC[C@@H](CN1CCC[C@H]1CN1C(N)=NC[C@H]1CC(C)C)N1C[C@@H]([C@H](C)CC)N(CCCC2CCCC2)C1=N,inactive

# From PubChem BioAssay AID720566 (Broad Institute, 2013)
